Common to all, as to assay: NCI-60 one-dose screen, 48 h (100 = growth as untreated, 0 = no growth, -100 = all killed)
Holding throughout (details): 10 µM unless noted

For assay [1], the system named is EKVX NSCLC.
Assay [2] relates to SN12C renal.
Assay [3] concerns UO-31 renal.
Assay [4] has as its system TK-10 renal.
The subject of assay [5] is ACHN renal.
In assay [6] the test system is CAKI-1 renal.
Assay [7] relates to A498 renal.
Assay [8] deals with CCRF-CEM leukemia.
Assay [9] deals with MOLT-4 leukemia.
Assay [10] concerns SR leukemia.
In assay [11] the test system is RPMI-8226 leukemia.
Assay [12] deals with OVCAR-8 ovarian.
The test system of assay [13] is OVCAR-5 ovarian.
The subject of assay [14] is OVCAR-4 ovarian.
For assay [15], the system named is SK-OV-3 ovarian.
Assay [16] relates to IGROV1 ovarian.
Assay [17] relates to OVCAR-3 ovarian.
The test system of assay [18] is HS 578T breast.
For assay [19], the system named is NCI/ADR-RES ovarian.
Assay [20] concerns SK-MEL-2 melanoma.

Each structure is given as a SMILES string. About 83,000 compounds went through this panel and 20% of them were active in at least one assay; those are over-represented in the sample as a whole.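 Plates (96-well) were seeded with cells, treated with compound at one concentration, and incubated for 48 hours before percent growth was determined.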 A number with no mark means an inactive call. The source made the active and inactive calls. How the source made its calls: active means growth percent below 10; inactive means the rest.

`COc1ccc(-c2cc(-c3cc(OC)ccc3OC)[nH]c(=O)c2C#N)cc1`: the growth in [1] was 96.5%; in assay [2], 72%; in assay [3], 64.4%; in [4], 84.9%; in assay [5] it was 85.3%; in assay [6], 63%. In addition, the growth in assay [7] is -1.35% (active); in assay [8], 76.9%; in assay [9], 44.3%; in assay [10] it was 14.2%; in assay [11] it was 88.6%; in assay [12], 56.6%. Also, the growth in [13] was 116%; in [14] it was 68.9%; in assay [15], 71.6%; in [16], 53.3%; in [17], 21.3%; in assay [18], 43.5%. Besides, in assay [19], the growth was 34.2%.
As to `CC(=O)Nc1nccs1`, the growth in assay [1] was 92.2%; in assay [2], 97.2%; in assay [3] it was 84.7%; in assay [4], 99.9%; in assay [5] it was 98.1%; in [6] it was 101%. In addition, the growth is 73.6% in [7]; 96.4% in [8]; 103% in assay [9]; 111% in [10]; 102% in assay [11]; 103% in assay [12]. The growth was 84.3% in [13]; 117% in assay [14]; 98.8% in assay [15]; 94.7% in assay [16]; 99.6% in assay [17]; 91.7% in assay [18]. Also, the growth in assay [19] was 94.3%.
On to `CC(C)CCC[C@@H](C)[C@H]1CCC2C3=CCn4c(=O)ccc(=O)n4C3CC[C@@]21C` (some centres undefined), for which the growth in [20] was -57.4% (active); in assay [3] it was -88.5% (active); in assay [4] it was -83.1% (active); in assay [5], -95.1% (active); in assay [6], -91.6% (active); in assay [7] it was -94.8% (active). The growth in assay [8] is -2.44% (active); in assay [9], -23.6% (active); in [10], -34.6% (active); in assay [11] it was -41.5% (active); in [12] it was -39.7% (active); in [13], -84.3% (active). For the same compound, the growth in assay [14] is -32.4% (active); in assay [15], -100% (active); in [16], -82.4% (active); in assay [17] it was -96.5% (active); in [18], -12.2% (active); in assay [19], -28.7% (active).
Turning to `NC(=S)c1csc(CCNC(=O)c2ccccc2)n1`, the growth was 115% in assay [20]; 91% in assay [3]; 107% in assay [4]; 105% in [5]; 91.3% in [6]; 89.6% in assay [7]. Moreover, the growth in assay [8] is 90.3%; in assay [9] it was 102%; in assay [10], 107%; in assay [11] it was 102%; in assay [12], 106%; in assay [13] it was 117%. In addition, the growth was 91.2% in assay [14]; 101% in assay [15]; 112% in [16]; 113% in assay [17]; 102% in assay [18]; 110% in assay [19].

Values taken from PubChem BioAssay (NCI).
